# Reference: PubChem BioAssay (Tox21)
# Values joined by “and” are separate entries in the source; they are usually repeats but may differ in a detail not shown here. Identical values can stand only once. Values without a mark were called inactive. Records with an inconclusive call do not appear. A call without a number means that no potency is given here. Active and inactive are the calls of the source. Unless noted, calls come from the whole dose curve; as a rule, active = well fitted curve in the direction sought with a large enough effect in the repeat runs; inconclusive = weak or mixed curves; inactive = no such curve, though single readings can be large; an effect the other way counts as inactive or inconclusive.
# Experiments:
# [1] = qHTS assay to test for compound auto fluorescence at 535 nm (green) in HEK293 cells (AID 720680)
# [2] = qHTS assay to test for compound auto fluorescence at 460 nm (blue) in HEK293 cell free culture (AID 720681)
# In short: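 Compounds were added to cell-free DMEM with 10% FBS and fluorescence read directly. The blue channel used 405 nm excitation and 460 nm emission, with triamterene as the reference fluorophore.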
# [3] = qHTS assay to test for compound auto fluorescence at 535 nm (green) in HEK293 cell free culture (AID 720682)
# In short: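 DMEM + 10% FBS, cell-free; cpd or DMSO pinned in; Ex485/Em535 read; output as fluorescein-equivalent signal.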
# [4] = qHTS assay to test for compound auto fluorescence at 590 nm (red) in HEK293 cell free culture (AID 720683)
# In short: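 Cell-free wells of DMEM with 10% FBS received compound, and intrinsic fluorescence was read at excitation/emission 540/590 nm. Values expressed as equivalence to Rose Bengal sodium.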
# [5] = qHTS assay to test for compound auto fluorescence at 590 nm (red) in HepG2 cell free culture (AID 720684)
# In short: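 Compounds are added to culture medium (MEM, 10% FBS) lacking cells, then fluorescence is read at excitation 540 nm, emission 590 nm, with Rose Bengal sodium as the equivalency standard.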
# [6] = qHTS assay to test for compound auto fluorescence at 460 nm (blue) in HepG2 cell free culture (AID 720685)
# In short: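 Compound (23 nL) or DMSO pinned into cell-free MEM with 10% FBS; blue fluorescence read at 405/460 nm excitation/emission, expressed as auto-fluorescence equivalency to triamterene.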
# [7] = qHTS assay to test for compound auto fluorescence at 535 nm (green) in HepG2 cell free culture (AID 720686)
# [8] = qHTS assay to test for compound auto fluorescence at 460 nm (blue) in HepG2 cells (AID 720687)
# In short: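 HepG2 cells in MEM with 10% FBS, attached overnight at 37 C, were exposed to compound or DMSO for 1 hr at 37 C, 5% CO2. Blue fluorescence was read at 405/460 nm, with triamterene as reference fluorophore.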
# [9] = molecular target: Glucocorticoid receptor (Homo sapiens) (UniProt P04150); experiment: qHTS assay to identify small molecule agonists of the glucocorticoid receptor (GR) signaling pathway (AID 720691; active = well fitted activation curve with a large enough effect in the signal ratio in the repeat runs, not every such curve was filed as active; the % refers to the signal ratio)
# Chain of Glucocorticoid receptor (Homo sapiens) (P04150 whole entry, looked up): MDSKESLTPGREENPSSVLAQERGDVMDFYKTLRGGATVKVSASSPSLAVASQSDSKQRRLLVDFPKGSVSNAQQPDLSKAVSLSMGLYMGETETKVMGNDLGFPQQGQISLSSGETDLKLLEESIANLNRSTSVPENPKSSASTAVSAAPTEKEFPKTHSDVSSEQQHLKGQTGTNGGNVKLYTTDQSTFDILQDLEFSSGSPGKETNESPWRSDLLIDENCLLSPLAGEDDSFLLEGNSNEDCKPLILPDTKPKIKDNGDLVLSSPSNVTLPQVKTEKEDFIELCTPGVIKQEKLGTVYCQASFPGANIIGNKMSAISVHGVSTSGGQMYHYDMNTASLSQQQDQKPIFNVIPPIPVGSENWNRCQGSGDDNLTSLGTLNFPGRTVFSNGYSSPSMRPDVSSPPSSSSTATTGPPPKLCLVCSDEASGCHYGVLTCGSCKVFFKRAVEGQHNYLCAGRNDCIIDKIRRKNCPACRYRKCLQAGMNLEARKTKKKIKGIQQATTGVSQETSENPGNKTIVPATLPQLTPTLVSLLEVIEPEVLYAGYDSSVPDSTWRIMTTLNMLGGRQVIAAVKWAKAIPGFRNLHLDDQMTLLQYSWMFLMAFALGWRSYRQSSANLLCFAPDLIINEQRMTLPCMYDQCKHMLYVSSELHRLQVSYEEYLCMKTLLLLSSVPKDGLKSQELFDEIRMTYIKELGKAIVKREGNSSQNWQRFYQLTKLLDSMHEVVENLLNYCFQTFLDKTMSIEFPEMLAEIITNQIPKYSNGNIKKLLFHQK
# In short: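 Reporter read-out: fluorescence intensity following 2 h room-temperature LiveBLAzer B/G FRET substrate loading. Prior step: GR-bla HeLa cells held 4 h, then treated 18 h at 37 C.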
# [10] = qHTS assay to identify small molecule antagonists of the glucocorticoid receptor (GR) signaling pathway - cell viability counter screen (AID 720693); note: nearly all actives have a fitted effect of over 55% in size
# [11] = qHTS assay for identifying genotoxic compounds that show differential cytotoxicity against isogenic chicken DT40 cell lines with known DNA damage response pathways - wild type cell line (AID 743012); note: nearly all actives have a fitted effect of over 60% in size; note: potency is the fitted concentration of half-maximal effect
# In short: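 Using parental DT40 (300 cells/well), compounds delivered in DMSO incubate 40 h at 37 C/5% CO2. CellTiter-Glo reagent then stands 30 min at room temperature, and luminescence gives cell viability.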
# [12] = qHTS assay for identifying genotoxic compounds that show differential cytotoxicity against isogenic chicken DT40 cell lines with known DNA damage response pathways - Rad54/Ku70 mutant cell line (AID 743015); note: nearly all actives have a fitted effect of over 60% in size; note: potency is the fitted concentration of half-maximal effect
# [13] = qHTS assay to identify small molecule antagonists of the androgen receptor (AR) signaling pathway - cell viability counter screen (AID 743033; note: nearly all actives have a fitted effect of over 45% in size; note: potency is the fitted concentration of half-maximal effect)
# [14] = qHTS assay to identify small molecule antagonists of the androgen receptor (AR) signaling pathway using the MDA cell line - cell viability counter screen (AID 743041; note: nearly all actives have a fitted effect of over 45% in size)
# In short: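 Same-well cytotoxicity was assessed by CellTiter-Fluor in MDA-kb2 AR-luc cells after 16 h of compound treatment under R1881 agonism.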
# [15] = qHTS assay for identifying genotoxic compounds that show differential cytotoxicity against isogenic chicken DT40 cell lines with known DNA damage response pathways - Rev3 mutant cell line (AID 743014); note: nearly all actives have a fitted effect of over 55% in size; note: potency is the fitted concentration of half-maximal effect
# [16] = molecular target: Androgen receptor (Homo sapiens) (UniProt P10275); experiment: qHTS assay to identify small molecule antagonists of the androgen receptor (AR) signaling pathway (AID 743035; active = well fitted inhibition curve with a large enough effect in the signal ratio in the repeat runs, not every such curve was filed as active; the % refers to the signal ratio; note: potency is the fitted concentration of half-maximal effect)
# Chain of Androgen receptor (Homo sapiens) (P10275 whole entry, looked up): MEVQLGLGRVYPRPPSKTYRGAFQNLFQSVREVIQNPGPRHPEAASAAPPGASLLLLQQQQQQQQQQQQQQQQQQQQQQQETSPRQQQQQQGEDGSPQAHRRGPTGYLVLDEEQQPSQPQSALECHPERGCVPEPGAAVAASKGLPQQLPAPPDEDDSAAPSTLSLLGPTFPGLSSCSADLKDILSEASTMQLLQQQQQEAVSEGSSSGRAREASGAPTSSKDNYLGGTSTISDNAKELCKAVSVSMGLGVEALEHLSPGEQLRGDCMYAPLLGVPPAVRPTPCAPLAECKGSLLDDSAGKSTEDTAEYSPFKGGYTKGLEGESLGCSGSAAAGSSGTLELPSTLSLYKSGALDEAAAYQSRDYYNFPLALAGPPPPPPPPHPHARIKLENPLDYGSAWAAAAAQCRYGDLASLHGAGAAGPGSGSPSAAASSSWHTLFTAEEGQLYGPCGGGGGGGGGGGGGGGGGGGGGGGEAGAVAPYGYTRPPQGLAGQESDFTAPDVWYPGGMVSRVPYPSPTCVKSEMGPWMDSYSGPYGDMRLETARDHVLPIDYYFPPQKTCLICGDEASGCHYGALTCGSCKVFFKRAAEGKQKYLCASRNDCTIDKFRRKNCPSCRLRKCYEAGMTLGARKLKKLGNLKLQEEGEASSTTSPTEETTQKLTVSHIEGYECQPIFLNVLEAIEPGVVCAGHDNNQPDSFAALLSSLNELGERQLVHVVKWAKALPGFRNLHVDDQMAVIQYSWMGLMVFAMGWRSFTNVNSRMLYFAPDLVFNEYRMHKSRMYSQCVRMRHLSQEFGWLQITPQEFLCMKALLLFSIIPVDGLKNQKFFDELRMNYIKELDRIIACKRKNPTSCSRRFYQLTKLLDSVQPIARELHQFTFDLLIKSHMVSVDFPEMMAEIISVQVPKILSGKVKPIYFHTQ
# In short: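 Using qHTS, AR-UAS-bla GripTite HEK293 cells received compound, then R1881, and were cultured 16 h at 37C/5% CO2 before a 2 h room-temperature LiveBLAzer B/G FRET substrate step and fluorescence measurement.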
# [17] = molecular target: Androgen receptor (Homo sapiens) (UniProt P10275); experiment: qHTS assay to identify small molecule agonists of the androgen receptor (AR) signaling pathway (AID 743036; active = well fitted activation curve with a large enough effect in the signal ratio in the repeat runs, with a control signal flat, not every such curve was filed as active; the % refers to the signal ratio)
# In short: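 Screening used 2,000 AR-bla HEK293 cells per well, treated 16 h at 37C with test compounds in DMSO alongside positive and DMSO-only controls; beta-lactamase activity was then read by LiveBLAzer B/G FRET fluorescence after 2 h at room temperature.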
# [18] = molecular target: Androgen receptor (Homo sapiens) (UniProt P10275); experiment: qHTS assay to identify small molecule agonists of the androgen receptor (AR) signaling pathway using the MDA cell line (AID 743040; note: nearly all actives have a fitted effect of over 20% in size)
# In short: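 Human breast carcinoma MDA-kb2 reporter cells (MMTV-luc, AR/GR elements) were treated for 16 h at 37C in 0% CO2 following a 5 h settling period. Signal was quantified by ONE-Glo luminescence.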
# [19] = molecular target: Androgen receptor (Homo sapiens) (UniProt P10275); experiment: qHTS assay to identify small molecule antagonists of the androgen receptor (AR) signaling pathway using the MDA cell line (AID 743042; note: nearly all actives have a fitted effect of over 55% in size; note: potency is the fitted concentration of half-maximal effect)
# In short: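 MDA-kb2 breast carcinoma cells carrying MMTV-luciferase (AR/GR responsive) were co-treated with compounds and the agonist R1881 for 16 h at 37C. Inhibition read as ONE-Glo luminescence; CellTiter-Fluor fluorescence measured in parallel for cytotoxicity.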
# [20] = molecular target: Glucocorticoid receptor (Homo sapiens) (UniProt P04150); experiment: qHTS assay to identify small molecule antagonists of the glucocorticoid receptor (GR) signaling pathway (AID 720692; active = well fitted inhibition curve with a large enough effect in the signal ratio in the repeat runs, not every such curve was filed as active; the % refers to the signal ratio)
# In short: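 Dexamethasone (5 nM final) stimulated a stably integrated GRE-beta-lactamase reporter in HeLa cells during 18 h co-incubation with compounds; signal was quantified as fluorescence intensity of B/G FRET substrate after 2 h.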
compound,measurement,setting,value
COC1=CC(=O)O[C@@H](/C=C/c2ccccc2)C1,outcome,[1],inactive
same,outcome,[2],inactive
same,outcome,[3],inactive
same,outcome,[4],inactive
same,outcome,[5],inactive
same,outcome,[6],inactive
same,outcome,[7],inactive
same,outcome,[8],inactive
same,Potency,[9],inactive
same,Potency,[10],inactive
same,Potency,[11],inactive
same,Potency,[12],inactive
same,Potency,[13],inactive
same,Potency,[14],inactive
CC(C)(C)C(=O)Cl,outcome,[1],inactive
same,outcome,[2],inactive
same,outcome,[3],inactive
same,outcome,[4],inactive
same,outcome,[5],inactive
same,outcome,[6],inactive
same,outcome,[7],inactive
same,outcome,[8],inactive
same,Potency,[9],inactive
same,Potency,[10],inactive
same,Potency,[11],inactive
same,Potency,[15],inactive
same,Potency,[12],inactive
same,Potency,[13],inactive
same,Potency,[14],inactive
CS(=O)(=O)c1ccc(C(=O)C2C(=O)CCCC2=O)c(Cl)c1COCC(F)(F)F,outcome,[1],inactive
same,outcome,[2],inactive
same,outcome,[3],inactive
same,outcome,[4],inactive
same,outcome,[5],inactive
same,outcome,[6],inactive
same,outcome,[7],inactive
same,outcome,[8],inactive
same,Potency,[9],inactive
same,Potency,[10],inactive
same,Potency,[11],inactive
same,Potency,[12],inactive
same,Potency,[13],inactive
same,Potency,[14],inactive
N=C(N)[Se],outcome,[1],inactive
same,outcome,[2],inactive
same,outcome,[3],inactive
same,outcome,[4],inactive
same,outcome,[5],inactive
same,outcome,[6],inactive
same,outcome,[7],inactive
same,outcome,[8],inactive
same,Potency,[9],inactive
same,Potency,[11],4.87 µM (active)
same,Potency,[15],2.44 µM (active)
same,Potency,[12],2.44 µM (active)
same,Potency,[13],inactive
same,Potency,[14],inactive
CCCOc1nn(C(=O)NS(=O)(=O)c2ccccc2C(=O)OC)c(=O)n1C,outcome,[1],inactive
same,outcome,[2],inactive
same,outcome,[3],inactive
same,outcome,[4],inactive
same,outcome,[5],inactive
same,outcome,[6],inactive
same,outcome,[7],inactive
same,outcome,[8],inactive
same,Potency,[9],inactive
same,Potency,[10],inactive
same,Potency,[11],inactive
same,Potency,[12],inactive
same,Potency,[16],inactive
same,outcome,[17],inactive
same,outcome,[18],inactive
same,Potency,[14],inactive
same,Potency,[19],inactive
C[C@H]1CCCC(=O)CCC/C=C/c2cc(O)cc(O)c2C(=O)O1,outcome,[1],inactive
same,outcome,[2],inactive
same,outcome,[3],inactive
same,outcome,[4],inactive
same,outcome,[5],inactive
same,outcome,[6],inactive
same,outcome,[7],inactive
same,outcome,[8],inactive
same,Potency,[10],inactive
same,Potency,[11],20.9 µM (active) and 20 µM (active)
same,Potency,[15],16.6 µM (active) and 22.4 µM (active)
same,Potency,[12],16.6 µM (active) and 17.8 µM (active)
same,Potency,[13],42.1 µM (active)
same,Potency,[16],20.2 µM (active)
same,outcome,[17],inactive
same,outcome,[18],inactive
same,Potency,[14],inactive
same,Potency,[19],52.5 µM (active)
O=P(O)(O)CN(CP(=O)(O)O)CP(=O)(O)O,"fluorescence, % of fluorescein",[1],-0.175% [at 18.6 µM]
same,"fluorescence, % of fluorescent control",[2],-0.0261% [at 18.6 µM]
same,activity change,[3],-0.0587% [at 18.6 µM]
same,"fluorescence, % of fluorescent control",[4],0.0352% [at 18.6 µM]
same,"fluorescence, % of Rose Bengal",[5],-0.0485% [at 18.6 µM]
same,"fluorescence, % of fluorescent control",[6],-0.13% [at 18.6 µM]
same,"fluorescence, % of fluorescein control",[7],0.0644% [at 18.6 µM]
same,"fluorescence, % of fluorescent control",[8],-0.044% [at 18.6 µM]
same,Potency,[10],inactive
same,Potency,[11],inactive
same,Potency,[15],inactive
same,Potency,[12],inactive
same,Potency,[13],inactive
same,Potency,[14],inactive
CCOC(=O)NC(C)(C)Cc1ccc(Cl)cc1,outcome,[1],inactive
same,outcome,[2],inactive
same,outcome,[3],inactive
same,outcome,[4],inactive
same,outcome,[5],inactive
same,outcome,[6],inactive
same,outcome,[7],inactive
same,outcome,[8],inactive
same,Potency,[20],inactive
same,Potency,[10],inactive
same,Potency,[15],inactive
same,Potency,[13],inactive
same,Potency,[16],inactive
same,outcome,[17],inactive
same,outcome,[18],inactive
same,Potency,[14],inactive
same,Potency,[19],inactive
CCOP(=O)(CN(CCO)CCO)OCC,outcome,[1],inactive
same,outcome,[2],inactive
same,outcome,[3],inactive
same,outcome,[4],inactive
same,outcome,[5],inactive
same,outcome,[6],inactive
same,outcome,[7],inactive
same,outcome,[8],inactive
same,Potency,[20],inactive
same,Potency,[10],inactive
same,Potency,[11],inactive
same,Potency,[15],inactive
same,Potency,[12],inactive
same,Potency,[13],inactive
same,Potency,[14],inactive
CCOC(=O)N(C)N=O,outcome,[1],inactive
same,outcome,[2],inactive
same,outcome,[3],inactive
same,outcome,[4],inactive
same,outcome,[5],inactive
same,outcome,[6],inactive
same,outcome,[7],inactive
same,outcome,[8],inactive
same,Potency,[9],inactive
same,Potency,[10],inactive
same,Potency,[11],inactive
same,Potency,[13],inactive
same,Potency,[14],inactive
CC(C)(C)C(=O)C(Cl)Cl,outcome,[1],inactive
same,outcome,[2],inactive
same,outcome,[3],inactive
same,outcome,[4],inactive
same,outcome,[5],inactive
same,outcome,[6],inactive
same,outcome,[7],inactive
same,outcome,[8],inactive
same,Potency,[10],inactive
same,Potency,[11],inactive
same,Potency,[15],inactive
same,Potency,[12],inactive
same,Potency,[13],inactive
same,Potency,[14],inactive
C[N+]1(C)CCCCC1,outcome,[1],inactive
same,outcome,[2],inactive
same,outcome,[3],inactive
same,outcome,[4],inactive
same,outcome,[5],inactive
same,outcome,[6],inactive
same,outcome,[7],inactive
same,outcome,[8],inactive
same,Potency,[10],inactive
same,Potency,[11],inactive
same,Potency,[15],inactive
same,Potency,[12],inactive
same,Potency,[13],inactive
same,Potency,[16],inactive
same,outcome,[17],inactive
same,outcome,[18],inactive
same,Potency,[14],inactive
same,Potency,[19],inactive
CNC(=O)NC(O)C(Cl)(Cl)Cl (stereo not given),outcome,[1],inactive
same,outcome,[2],inactive
same,outcome,[3],inactive
same,outcome,[4],inactive
same,outcome,[5],inactive
same,outcome,[6],inactive
same,outcome,[7],inactive
same,outcome,[8],inactive
same,Potency,[10],inactive
same,Potency,[11],inactive
same,Potency,[15],inactive
same,Potency,[12],inactive
same,Potency,[13],inactive
same,Potency,[16],inactive
same,outcome,[17],inactive
same,outcome,[18],inactive
same,Potency,[14],inactive
same,Potency,[19],inactive
N[C@@H](Cc1ccc(Oc2cc(I)c(O)c(I)c2)c(I)c1)C(=O)O,outcome,[1],inactive
same,outcome,[2],inactive
same,outcome,[3],inactive
same,outcome,[4],inactive
same,outcome,[5],inactive
same,outcome,[6],inactive
same,outcome,[7],inactive
same,outcome,[8],inactive
same,Potency,[10],inactive
same,Potency,[11],inactive
same,Potency,[15],inactive
same,Potency,[12],inactive
same,Potency,[13],inactive
same,Potency,[14],inactive
